# PubChem BioAssay (NCI)
# This is part of a sample that, as a whole, favours compounds with a hit. Of some 83,000 tested, about 20% had one in any assay.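 Assay: single dose, 48 h. Readout: percent growth (0 = no net growth; negative = cell death). Active: <10.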 Active and inactive are the calls of the source.
# Test system: SK-OV-3 ovarian
# Experiment: NCI-60 one-dose screen, 48 h (100 = growth as untreated, 0 = no growth, -100 = all killed)
# Conditions: 10 µM
row,SMILES,growth
1,CN1CCN(c2ccc(Nc3nc(NCCCNC(=O)c4ccc(F)cc4)c4sccc4n3)cc2)CC1,102% (inactive)
2,O=C(CS(=O)(=O)c1oc(-c2ccc(Cl)cc2)nc1S(=O)(=O)c1ccc(Cl)cc1)N1CCOCC1,92.8% (inactive)
3,COc1ccc(C(=O)NC(=S)N2CCN(c3ncnc4c3cnn4-c3ccccc3)CC2)cc1,7.3% (active)
4,COc1cccc(COc2ccc(/C=C3\Oc4cc(O)ccc4C3=O)cc2)c1,77.4% (inactive)
5,O=C(O)CCCCCCCCCCN1C(=O)/C(=C/c2cnc(-c3ccc(Cl)cc3)s2)SC1=S,3.51% (active)
6,COc1cccc(C(N)=Nc2ccc(OCCCCCCn3cncn3)cc2)c1,29.6% (inactive)
7,CN(C)c1cccc2c(S(=O)(=O)Nc3cccc(-c4csc(NC(=O)CCCCCN5CCN(c6cc7c(cc6F)C(=O)N(C6CCC(=O)NC6=O)C7=O)CC5)n4)c3)cccc12 (configuration not stated),86.9% (inactive)
8,Cc1ccc(C(C)C)cc1NC(=O)c1ccccc1O,44.5% (inactive)
9,NC(=Nc1ccc(OCCCCCCCCn2ccnn2)cc1)c1ccccc1,21.2% (inactive)
10,O=c1[nH][nH]c(Nc2ccccc2)c1N=Nc1ccc(F)cc1,94.5% (inactive)
11,COc1ccc2[nH]c(O)c(N=NC(=O)c3cc(-c4ccc(C)cc4)nc4ccccc34)c2c1,106% (inactive)
12,CN1C(=O)/C(=C/c2nccs2)SC1=S,105% (inactive)
13,CNC(=O)c1cc(-c2ccc(NC(=O)Nc3ccc(C)cc3)cc2)nc2cccnc12,91.1% (inactive)
14,CC(=O)NNc1ccc2nnc(-c3ccc(Br)cc3)n2n1,81.2% (inactive)
15,O=c1oc2ccc(-c3ccc(F)cc3F)cc2c(=O)n1-c1ccc(F)c(Cl)c1,-9.67% (active)
16,CCN1CCN(c2ccc(NC(=O)Nc3ccc(-c4cc(C(=O)NC(C)C)c5ncccc5n4)cc3)cc2C(F)(F)F)CC1,-91% (active)
17,COC(=O)C(Cc1ccc(O)c(O)c1)NC(=O)C(CSC/C=C(\C)CCCC(C)CCCC(C)CCCC(C)C)NC(C)=O (configuration not stated),41.7% (inactive)
18,CN1CCN(c2ccc(Nc3nc(NCCCNC(=O)c4ccc(Cl)cc4)c4sccc4n3)cc2)CC1,103% (inactive)
19,CCCCCCCCCCCCCCCCCCCC(=O)NCCc1c[nH]c2ccc(O)cc12,137% (inactive)

row,SMILES,growth
1,CCCCCc1ccc(S(=O)(=O)N(C(C)=O)c2cc(-c3csc(N(C)C(C)=O)n3)ccc2N2CCN(C)CC2)cc1,96% (inactive)
2,COc1ccc2[nH]c(O)c(N=NC(=O)COc3ccc(NC(=O)Nc4ccc(Cl)cc4)cc3)c2c1,49.6% (inactive)
3,CCCCCCCCCCCCCCCCCCCC(=O)NCCc1c[nH]c2ccc(OC(=O)NOCCOCCOCCOCCOCCOCCOCCOCCOCCOCCOCCOCCOCCOCCOCCOCCOCCOCCOCCOCCOCCOCCOC)cc12,-10.1% (active)
4,CC1(C)CC[C@]2(C(=O)N3CCOCC3)CC[C@]3(C)C(=CC[C@@H]4[C@@]5(C)CC[C@H](NCO)C(C)(C)[C@@H]5CC[C@]43C)[C@H]2C1,-86.4% (active)
5,Cc1ccc(-c2cc(C(=O)N=Nc3c(O)[nH]c4ccc(Br)cc34)c3ccccc3n2)cc1,107% (inactive)
6,CCC(C)S(=O)(=O)c1oc(-c2ccc(C)cc2)nc1S(=O)(=O)c1ccccc1 (configuration not stated),65.5% (inactive)
7,CCCCCc1ccc(S(=O)(=O)Nc2cc(-c3csc(N(C)C(C)=O)n3)ccc2N2CCN(C)CC2)cc1,21.4% (inactive)
8,C/C(=C\CC/C=C(\C)CC/C=C(\C)CC[C@@H](O)C(C)(C)O)CC/C=C(\C)CC[C@@H](O)C(C)(C)O,64.4% (inactive)
9,CC(C)C(=O)Nc1ccc(C(=O)NC(=S)Nc2ccc(C(=O)O)cc2)cc1,99.9% (inactive)
10,CN1CCN(c2ccc(Nc3nc(N4CCN(S(=O)(=O)c5ccc(F)cc5)CC4)c4sccc4n3)cc2)CC1,-87.2% (active)
11,O=C(Cn1cc(CSc2nnc3oc4ccccc4n23)nn1)Nc1ccc(Br)cc1,53.8% (inactive)
12,CC1(C)CC[C@]2(C(=O)NCCCNCCCCNCCCN)CC[C@]3(C)C(=CC[C@@H]4[C@@]5(C)Cc6c([nH]c7ccccc67)C(C)(C)[C@@H]5CC[C@]43C)[C@H]2C1,66.6% (inactive)
13,COc1ccc(CCN2C(=O)/C(=C/c3csc(C#N)n3)SC2=S)cc1,96.3% (inactive)
14,CC(=O)Nc1nc(-c2ccc(N3CCN(C)CC3)c(NS(=O)(=O)c3ccc(C(F)(F)F)cc3)c2)cs1,77% (inactive)
15,O=C(NO)c1ccc(Cn2ccc3c(Nc4ccccc4)ncnc32)cc1,-7.35% (active)
16,CC(=O)Nc1nc(-c2ccc(N3CCN(C)CC3)c(NS(=O)(=O)c3cccc4c(N(C)C)cccc34)c2)cs1,63.9% (inactive)
17,COC[C@@H](CC(C)C)N=C1NC(=O)/C(=C/c2ccc3ncsc3c2)N1,-0.203% (active)
18,O=C(NC(=S)N1CCN(c2ncnc3c2cnn3-c2ccccc2)CC1)c1ccc(Cl)cc1,41.8% (inactive)
